Holding throughout (assay): NCI-60 one-dose screen, 48 h (100 = growth as untreated, 0 = no growth, -100 = all killed)
Common to all, as to settings: 10 µM unless noted

Assay [1] relates to NCI-H23 lung.
The subject of assay [2] is NCI-H226 lung.
Assay [3] deals with NCI-H322M lung.
The test system of assay [4] is HOP-62 NSCLC.
The subject of assay [5] is NCI-H460 lung.
Assay [6] has as its system HOP-92 NSCLC.
In assay [7] the test system is NCI-H522 lung.
Assay [8] has as its system A549/ATCC NSCLC.
For assay [9], the system named is 786-0 renal.
For assay [10], the system named is COLO 205 colon.

About 83,000 compounds went through this panel and 20% of them were active in at least one assay; those are over-represented in the sample as a whole.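 Method: cells in 96-well plates; compound added at one concentration; 48 h incubation; percent growth measured; values under 10 scored active.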 A number with no mark means an inactive call. Active and inactive are the calls of the source.

On to `COc1ccc(/C(C)=C(/c2ccc(OCCCN(C)C)cc2)c2ccc(OC(=O)c3ccccc3)cc2)cc1`, for which the growth was 82.2% in [1]; 102% in assay [2]; 87% in assay [3]; 92.3% in [4]; 67.1% in [5]; 52.5% in assay [6]. For the same molecule, the growth in [7] is 75.1%; in [8], 69.4%; in assay [9], 73%; in [10] it was 94.4%.
As for `NS(=O)(=O)c1ccc(NC(=O)/C(=C\c2ccc(Cl)cc2Cl)NC(=O)c2ccccc2)cc1`, the growth was 107% in [1]; 103% in assay [2]; 102% in assay [3]; 95.7% in assay [4]; 105% in assay [5]; 87% in assay [6]. The growth in assay [7] was 80.3%; in assay [8] it was 105%; in [9], 104%; in assay [10], 110%.
On to `CCN1C(=O)N(CC)C2C1NC(=S)N2/N=C/c1ccc(C(F)(F)F)cc1` (stereo not given), for which the growth in [1] is 79.8%; in [2], 74.2%; in assay [3], 82.5%; in [4] it was 71.2%; in assay [5], 75.6%; in assay [6], 50.6%. The growth in assay [7] was 48.2%; in [8] it was 39.8%; in assay [9], 79.7%; in assay [10], 80.7%.
For `CC1(C)CC[C@]2(C(=O)N[C@H](CO)Cc3ccccc3)CC[C@]3(C)C(=CC[C@@H]4[C@@]5(C)CCCNC(C)(C)[C@@H]5CC[C@]43C)[C@@H]2C1`, the growth in [1] was 104%; in assay [2], 91.1%; in assay [3], 95.3%; in assay [4], 89%; in [5] it was 78.3%; in [6] it was 26.4%. Besides, the growth in [7] was 96.8%; in assay [8], 89.8%; in assay [9], 65.5%; in assay [10], 77.8%.
On to `O=C(O)COc1ccc(Cl)c(Cl)c1`, for which the growth is 99% in [1]; 94.1% in [2]; 120% in [3]; 100% in [4]; 109% in [5]; 90.2% in assay [6]. Moreover, the growth was 102% in assay [7], 107% in assay [8], 104% in assay [9] and 115% in [10].
As for `N#Cc1c(-c2ccccc2)nc(SCc2nnc(-c3ccc(Cl)cc3)o2)[nH]c1=O`, the growth in assay [1] is 105%; in assay [2], 97.2%; in assay [3], 104%; in assay [4], 63.7%; in assay [5] it was 105%; in [6], 78.8%. Besides, the growth in assay [7] was 71.2%; in assay [8], 78.2%; in assay [9], 89.2%; in [10], 89.3%.
For `[2H]C([2H])([2H])Oc1ccc(F)cc1/C=C/C(=O)/C=C(/C=C/c1cc(F)ccc1OC([2H])([2H])[2H])OB(F)F`, the growth was 76.6% in assay [1]; 109% in assay [2]; 108% in assay [3]; 97.8% in [4]; 95.5% in [5]; 99.7% in assay [6]. The growth in [7] is 18.9%; in [8], 90.8%; in assay [9], 86.3%; in assay [10], 57.6%.
With `Nc1nc2c(c3ncccc13)C(c1cccc(Cl)c1)Cc1ncccc1-2` (stereo not given), the growth is 39.7% in [1]; 75.8% in assay [2]; 49.7% in [3]; 20.1% in assay [4]; 6.87% (active) in assay [5]; 38.6% in assay [6]. For the same molecule, the growth is -14.5% (active) in [7], 18.6% in assay [8], 22.6% in [9] and -21.5% (active) in assay [10].
`CCOC(=O)c1c(C)nc2c(c1N)CC(=O)N2Cc1ccc(OC)cc1`: the growth in [1] is 33.7%; in [2] it was 17.4%; in assay [3], 41%; in assay [4], -7.19% (active); in [5], 5.12% (active); in assay [6], -4.45% (active). For the same molecule, the growth in assay [7] was -1.06% (active); in assay [8] it was 25.8%; in assay [9] it was 6.69% (active); in assay [10], 95.4%.
In the case of `C=C1CC[C@@H]2[C@](C)(COC(C)=O)[C@H](OC(C)=O)CC[C@@]2(C)[C@@H]1CC(Nc1ccc(S(=O)(=O)NC(C)=O)cc1)C1=CCOC1=O` (stereo not given in full), the growth in [1] was 7.36% (active); in [2], -52.3% (active); in [3], 35.3%; in assay [4] it was 82%; in assay [5] it was 5.29% (active); in assay [6], 21%. For the same molecule, the growth was -63.2% (active) in assay [7], 27.9% in assay [8], -66% (active) in [9] and -32.7% (active) in assay [10].
Consider `COc1ccc(/C(C)=C(\c2ccc(Cl)cc2)c2ccc(OCCN3CCCCC3)cc2)cc1`, for which the growth in assay [1] was 57.9%; in [2], 89.4%; in assay [3], 68.8%; in [4], 68.6%; in assay [5] it was 24.6%; in assay [6], 70.3%. Besides, the growth in [7] was 78.3%; in assay [8], 38.5%; in [9], -5.84% (active); in assay [10] it was -4.92% (active).
With `CCOC(=O)CC1CSC(Nc2ccccc2)=N1` (stereo not given), the growth was 98% in assay [1]; 105% in [2]; 96.5% in assay [3]; 100% in assay [4]; 109% in assay [5]; 120% in assay [6]. Moreover, the growth in [7] is 94.9%; in assay [8] it was 95.3%; in [9], 98.7%; in assay [10], 125%.
`N#C/C(=C\c1cn(Cc2ccccc2)c2ccccc12)C(=O)Nc1ncc(Cc2ccccc2Cl)s1`: the growth is -29.3% (active) in assay [1]; -33.6% (active) in assay [2]; 36.1% in assay [3]; 12.5% in [4]; -44.2% (active) in [5]; -6.07% (active) in assay [6]. Besides, the growth in [7] is 30.3%; in [8], 8.73% (active); in assay [9], 6.01% (active); in [10], -2.97% (active).
As to `O=C(CCSc1nnc2n(Cc3ccccc3)c(=O)c3c4c(sc3n12)CCCC4)N1CCN(c2ccccc2)CC1`, the growth is 102% in assay [1]; 100% in [2]; 99.8% in [3]; 103% in assay [4]; 102% in assay [5]; 94% in [6]. The growth in assay [7] is 104%; in assay [8] it was 104%; in [9] it was 102%; in assay [10], 102%.
On to `O=C1Nc2ccccc2C1(c1c[nH]c2ccccc12)c1c[nH]c2ccccc12`, for which the growth in assay [1] was -13.5% (active); in [2], 8.63% (active); in assay [3], -15.6% (active); in assay [4], 49.3%; in assay [5], 70.6%; in assay [6], -6.64% (active). Further, the growth in assay [7] was 21.6%; in assay [8] it was 58.7%; in [9], 83.7%; in [10], -27.7% (active).
Consider `CCOC(=O)C#Cc1c(C(=O)OCC)nnn1Cc1ccc(C(F)(F)F)cc1`, for which the growth was 97.9% in assay [1]; 71.9% in assay [2]; 93.4% in assay [3]; 103% in assay [4]; 95.8% in [5]; 65.5% in assay [6]. Also, the growth is -15.1% (active) in assay [7], 95.8% in [8], 43.6% in assay [9] and 17.2% in assay [10].
`CN1CCN(CC(=O)Nc2ccc3ncnc(Nc4ccc(Oc5cccc(C(F)(F)F)c5)c(Cl)c4)c3c2)CC1`: the growth in [1] is 53.1%; in assay [2] it was 81.5%; in assay [3], 26.5%; in [4] it was 54.1%; in assay [5] it was -69.4% (active); in [6], 39.7%. In addition, the growth in assay [7] was 18%; in assay [8], 10.2%; in [9], -75.8% (active); in assay [10], -39.5% (active).
Consider `O=C(CCl)NNc1nccc(Nc2ccc(S(=O)(=O)Nc3ccncc3)cc2)n1`, for which the growth in [1] was 40.5%; in assay [2] it was 70.8%; in [3], 64.4%; in assay [4] it was 83.2%; in assay [5] it was 27.9%; in [6] it was 37.3%. For the same molecule, the growth was -42.9% (active) in [7], 71.5% in assay [8], 24.1% in assay [9] and 82.2% in assay [10].
With `C#CC#CC#CC#CC#CC#CC#CC#CCC1OC[C@H](COC(=O)O[C@@H](C(=O)O[C@H]2C[C@@]3(O)[C@@H](OC(=O)c4ccccc4)[C@@H]4[C@]5(OC(C)=O)CO[C@@H]5C[C@H](O)[C@@]4(C)C(=O)[C@H](OC(C)=O)C(=C2C)C3(C)C)[C@@H](NC(=O)c2ccccc2)c2ccccc2)O1` (stereo not given in full), the growth in [1] was 32.9%; in assay [2], 50.7%; in assay [3] it was 31.6%; in [4], 38.5%; in assay [5], 10.3%; in assay [6] it was 67.6%. Moreover, the growth in assay [7] is 42.4%; in assay [8], 32.3%; in assay [9] it was 48.8%; in assay [10], 23%.
`N#Cc1c(Nc2ccc(N3CCOCC3)cc2)nc(SCC(=O)c2ccc(Br)cc2)nc1-c1ccccc1`: the growth in assay [1] was 98%; in [2], 108%; in assay [3] it was 97.7%; in assay [4], 92.6%; in assay [5], 114%; in assay [6], 99.7%. In addition, the growth is 96.2% in [7], 97.3% in [8], 101% in assay [9] and 107% in assay [10].
For the molecule `N=c1c(S(=O)(=O)c2ccccc2)cc2c(=O)n3ccccc3nc2n1CC1CCCO1` (stereo not given), the growth in assay [1] is 99.8%; in [2], 103%; in assay [3], 96.4%; in assay [4] it was 95%; in assay [5], 105%; in assay [6], 94.5%. In addition, the growth was 100% in assay [7], 111% in assay [8], 103% in [9] and 113% in [10].

Source of the values: PubChem BioAssay (NCI).
